From PubChem BioAssay (NCATS)
Inconclusive results are not listed. Active and inactive are the calls of the source. Calls come from the whole dose curve; as a rule, active = well fitted inhibition curve with a large enough effect; inconclusive = small, poorly fitted or top-dose-only effect; inactive = flat fitted curve, though single readings scatter.

Legend:
[1] = qHTS profiling for inhibitors of Plasmodium falciparum proliferation (AID 504749);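 note: 0% = DMSO vehicle and full inhibition = artemisinin control; nearly all actives have a fitted effect of over 60% in size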; conditions: P. falciparum in erythrocytes, SYBR Green DNA, 72 h
Outline: (§1)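 Parasite proliferation within erythrocytes, 72 h exposure. Endpoint: SYBR Green I fluorescence after overnight lysis at room temperature. Controls: 0.29 uM artemisinin, DMSO.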

3D7 = test: as above; conditions: P. falciparum in erythrocytes, SYBR Green DNA, 72 h; series mostly up to 28.7 µM
Outline: as §1

7G8 = test: as above; conditions: P. falciparum in erythrocytes, SYBR Green DNA, 72 h; series mostly up to 28.7 µM
Outline: as §1

AA1029 = test: as above; conditions: P. falciparum in erythrocytes, SYBR Green DNA, 72 h; series mostly up to 28.7 µM
Outline: as §1

AS120 = test: as above; conditions: P. falciparum in erythrocytes, SYBR Green DNA, 72 h; series mostly up to 28.7 µM
Outline: as §1

ATS189 = test: as above; conditions: P. falciparum in erythrocytes, SYBR Green DNA, 72 h; series mostly up to 28.7 µM
Outline: as §1

ATS95 = test: as above; conditions: P. falciparum in erythrocytes, SYBR Green DNA, 72 h; series mostly up to 28.7 µM
Outline: as §1

C2A = test: as above; conditions: P. falciparum in erythrocytes, SYBR Green DNA, 72 h; series mostly up to 28.7 µM
Outline: as §1

CP185 = test: as above; conditions: P. falciparum in erythrocytes, SYBR Green DNA, 72 h; series mostly up to 28.7 µM
Outline: as §1

CP191 = test: as above; conditions: P. falciparum in erythrocytes, SYBR Green DNA, 72 h; series mostly up to 28.7 µM
Outline: as §1

CP192 = test: as above; conditions: P. falciparum in erythrocytes, SYBR Green DNA, 72 h; series mostly up to 28.7 µM
Outline: as §1

CP194 = test: as above; conditions: P. falciparum in erythrocytes, SYBR Green DNA, 72 h; series mostly up to 28.7 µM
Outline: as §1

CP201 = test: as above; conditions: P. falciparum in erythrocytes, SYBR Green DNA, 72 h; series mostly up to 28.7 µM
Outline: as §1

CP203 = test: as above; conditions: P. falciparum in erythrocytes, SYBR Green DNA, 72 h; series mostly up to 28.7 µM
Outline: as §1

CP211 = test: as above; conditions: P. falciparum in erythrocytes, SYBR Green DNA, 72 h; series mostly up to 28.7 µM
Outline: as §1

CP215 = test: as above; conditions: P. falciparum in erythrocytes, SYBR Green DNA, 72 h; series mostly up to 28.7 µM
Outline: as §1

CP217 = test: as above; conditions: P. falciparum in erythrocytes, SYBR Green DNA, 72 h; series mostly up to 28.7 µM
Outline: as §1

CP237 = test: as above; conditions: P. falciparum in erythrocytes, SYBR Green DNA, 72 h; series mostly up to 28.7 µM
Outline: as §1

CP238 = test: as above; conditions: P. falciparum in erythrocytes, SYBR Green DNA, 72 h; series mostly up to 28.7 µM
Outline: as §1

[2] = at 28.7 µM (top of the series), parasite line A
[3] = at 28.7 µM (top of the series), parasite line B

O=c1[nH]c(=O)c2ccccc2o1
inactive: activity, negative = inhibition [1, 2] 2.32% | activity, negative = inhibition [1, 3] 10.5% | Potency (3D7) | Potency (7G8) | Potency (AA1029) | Potency (AS120) | Potency (ATS189) | Potency (ATS95) | Potency (C2A) | Potency (CP185) | outcome (CP191) | outcome (CP192) | outcome (CP194) | outcome (CP201) | Potency (CP203) | outcome (CP211) | Potency (CP215) | outcome (CP217) | Potency (CP237) | Potency (CP238)

NS(=O)(=O)c1cc(-c2nn[nH]n2)c(NCc2cccs2)cc1Cl
inactive: activity, negative = inhibition [1, 2] 0.998% | activity, negative = inhibition [1, 3] 13.7% | Potency (3D7) | Potency (7G8) | Potency (AA1029) | Potency (AS120) | Potency (ATS189) | Potency (ATS95) | Potency (C2A) | Potency (CP185) | outcome (CP191) | outcome (CP192) | outcome (CP194) | outcome (CP201) | Potency (CP203) | outcome (CP211) | Potency (CP215) | outcome (CP217) | Potency (CP237) | Potency (CP238)

O=C(O)c1cc(=O)c2ccccc2o1
inactive: activity, negative = inhibition [1, 2] -22.1% | activity, negative = inhibition [1, 3] 5.99% | Potency (3D7) | Potency (7G8) | Potency (AA1029) | Potency (AS120) | Potency (ATS189) | Potency (ATS95) | Potency (C2A) | Potency (CP185) | outcome (CP191) | outcome (CP192) | outcome (CP194) | outcome (CP201) | Potency (CP203) | outcome (CP211) | Potency (CP215) | outcome (CP217) | Potency (CP237) | Potency (CP238)

CC(C)c1cc2c(cc1S(=O)(=O)O)[C@@]1(C)CCC[C@@](C)(C(=O)O)[C@@H]1CC2
inactive: activity, negative = inhibition [1, 2] 12.2% | activity, negative = inhibition [1, 3] -0.445% | Potency (3D7) | Potency (7G8) | Potency (AA1029) | Potency (AS120) | Potency (ATS189) | Potency (ATS95) | Potency (C2A) | Potency (CP185) | outcome (CP191) | outcome (CP192) | outcome (CP194) | outcome (CP201) | Potency (CP203) | outcome (CP211) | Potency (CP215) | outcome (CP217) | Potency (CP237) | Potency (CP238)

Cc1c(C(=O)NCCO)[n+](=O)c2ccccc2n1[O-]
inactive: activity, negative = inhibition [1, 2] 8.49% | activity, negative = inhibition [1, 3] -1.36% | Potency (3D7) | Potency (7G8) | Potency (AA1029) | Potency (AS120) | Potency (ATS189) | Potency (ATS95) | Potency (C2A) | Potency (CP185) | outcome (CP191) | outcome (CP192) | outcome (CP194) | outcome (CP201) | Potency (CP203) | outcome (CP211) | Potency (CP215) | outcome (CP217) | Potency (CP237) | Potency (CP238)

CC(C)CCOC(=O)c1ccc(N(C)C)cc1
inactive: activity, negative = inhibition [1, 2] 18.9% | activity, negative = inhibition [1, 3] 14.8% | Potency (3D7) | Potency (7G8) | Potency (AA1029) | Potency (AS120) | Potency (ATS189) | Potency (ATS95) | Potency (C2A) | Potency (CP185) | outcome (CP191) | outcome (CP192) | outcome (CP194) | outcome (CP201) | Potency (CP203) | outcome (CP211) | Potency (CP215) | outcome (CP217) | Potency (CP237) | Potency (CP238)

CCOC(N)=O
inactive: activity, negative = inhibition [1, 2] 8.86% | activity, negative = inhibition [1, 3] 9.69% | Potency (3D7) | Potency (7G8) | Potency (AA1029) | Potency (AS120) | Potency (ATS189) | Potency (ATS95) | Potency (C2A) | Potency (CP185) | outcome (CP191) | outcome (CP192) | outcome (CP194) | outcome (CP201) | Potency (CP203) | outcome (CP211) | Potency (CP215) | outcome (CP217) | Potency (CP237) | Potency (CP238)

Cc1cc(NC(=O)C2=C(O)c3ccccc3S(=O)(=O)N2C)no1
inactive: activity, negative = inhibition [1, 2] 12.7% | activity, negative = inhibition [1, 3] -1.12% | Potency (3D7) | Potency (7G8) | Potency (AA1029) | Potency (AS120) | Potency (ATS189) | Potency (ATS95) | Potency (C2A) | Potency (CP185) | outcome (CP191) | outcome (CP192) | outcome (CP194) | outcome (CP201) | Potency (CP203) | outcome (CP211) | Potency (CP215) | outcome (CP217) | Potency (CP237) | Potency (CP238)

CCN(CC)CCc1nc(-c2ccccc2)no1
inactive: activity, negative = inhibition ([1]; at 12.8 µM (top of the series), parasite line A) -7.93% | activity, negative = inhibition ([1]; at 12.8 µM (top of the series), parasite line B) -5.26% | Potency (3D7) | Potency (7G8) | Potency (AA1029) | Potency (AS120) | Potency (ATS189) | Potency (ATS95) | Potency (C2A) | Potency (CP185) | outcome (CP191) | outcome (CP192) | outcome (CP194) | outcome (CP201) | Potency (CP203) | outcome (CP211) | Potency (CP215) | outcome (CP217) | Potency (CP237) | Potency (CP238)

Cc1c(C)c2c(c(C)c1OC(=O)c1cccnc1)CC[C@@](C)(CCC[C@H](C)CCC[C@H](C)CCCC(C)C)O2
inactive: activity, negative = inhibition [1, 2] -3.82% | activity, negative = inhibition [1, 3] -2.45% | Potency (3D7) | Potency (7G8) | Potency (AA1029) | Potency (AS120) | Potency (ATS189) | Potency (ATS95) | Potency (C2A) | Potency (CP185) | outcome (CP191) | outcome (CP192) | outcome (CP194) | outcome (CP201) | Potency (CP203) | outcome (CP211) | Potency (CP215) | outcome (CP217) | Potency (CP237) | Potency (CP238)

Cc1c(Cn2ccnc2)c2ccccc2n1CCC(=O)O
inactive: activity, negative = inhibition [1, 2] 14.7% | activity, negative = inhibition [1, 3] 0.623% | Potency (3D7) | Potency (7G8) | Potency (AA1029) | Potency (AS120) | Potency (ATS189) | Potency (ATS95) | Potency (C2A) | Potency (CP185) | outcome (CP191) | outcome (CP192) | outcome (CP194) | outcome (CP201) | Potency (CP203) | outcome (CP211) | Potency (CP215) | outcome (CP217) | Potency (CP237) | Potency (CP238)

C=CCNC(N)=S
inactive: activity, negative = inhibition [1, 2] 5.67% | activity, negative = inhibition [1, 3] -1.15% | Potency (3D7) | Potency (7G8) | Potency (AA1029) | Potency (AS120) | Potency (ATS189) | Potency (ATS95) | Potency (C2A) | Potency (CP185) | outcome (CP191) | outcome (CP192) | outcome (CP194) | outcome (CP201) | Potency (CP203) | outcome (CP211) | Potency (CP215) | outcome (CP217) | Potency (CP237) | Potency (CP238)
